A number with no mark means an inactive call.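 The calls were made as follows: active = compounds whose dose series gives a full or clear partial fitted curve of increased nuclear translocation; inconclusive = weak partial curve or effect only at the top dose; inactive = no dose-dependent translocation response.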 Bounds are passed on as bounds.
Potency is read from the fitted curve at half-maximal effect.

For this test, the target named is Glucocorticoid receptor (Homo sapiens) (UniProt P04150). In words: GR-GFP Redistribution (AID 450). As to conditions: U2OS GR-GFP nuclear translocation, laser cytometry, 2 h; series mostly up to 20.6 µM.
Chain of Glucocorticoid receptor (Homo sapiens) (P04150 whole entry, looked up): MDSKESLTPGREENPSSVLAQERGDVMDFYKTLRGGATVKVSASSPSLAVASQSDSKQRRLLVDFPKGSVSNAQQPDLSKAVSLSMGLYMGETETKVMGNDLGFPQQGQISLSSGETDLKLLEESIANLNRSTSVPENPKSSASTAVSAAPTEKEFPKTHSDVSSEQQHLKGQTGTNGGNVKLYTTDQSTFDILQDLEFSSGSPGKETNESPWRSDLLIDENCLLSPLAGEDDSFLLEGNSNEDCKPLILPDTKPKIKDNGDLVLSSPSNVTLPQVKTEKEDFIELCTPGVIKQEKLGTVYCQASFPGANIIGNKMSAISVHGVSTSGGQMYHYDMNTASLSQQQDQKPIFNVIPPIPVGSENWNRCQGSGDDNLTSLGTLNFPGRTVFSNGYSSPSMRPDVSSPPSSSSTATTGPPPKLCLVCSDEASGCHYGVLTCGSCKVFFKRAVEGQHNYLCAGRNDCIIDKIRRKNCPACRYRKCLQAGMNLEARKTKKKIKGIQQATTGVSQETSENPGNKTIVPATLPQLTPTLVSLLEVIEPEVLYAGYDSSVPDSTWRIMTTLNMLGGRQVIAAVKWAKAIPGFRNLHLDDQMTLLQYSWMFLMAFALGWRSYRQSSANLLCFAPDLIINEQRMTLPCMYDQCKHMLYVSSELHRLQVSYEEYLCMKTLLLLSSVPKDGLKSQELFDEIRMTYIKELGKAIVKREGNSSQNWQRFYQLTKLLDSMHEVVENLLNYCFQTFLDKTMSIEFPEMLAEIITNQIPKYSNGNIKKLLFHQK
For `Cn1c(=O)c2c(nc(NCc3ccc4c(c3)OCO4)n2Cc2ccccc2Cl)n(C)c1=O`, the Potency was greater than 20.6 µM. For `CCN(CC)CCn1c(O)c(N=O)c2ccccc21`, the Potency was greater than 20.6 µM.

In the case of `Cc1cc(C)cc(CC2CC(=O)N(c3cc(C)on3)C2=O)c1` (centres undefined), the Potency was greater than 20.6 µM. `CCC(C)Nc1nc(OC)nc(N(C)C#N)n1` (centres undefined): the Potency is greater than 20.6 µM.

As for `CCc1ccccc1NC(=O)CSC1=C(C#N)C(c2ccc(O)c(OC)c2)C2=C(CCCC2=O)N1` (centres undefined), the Potency is greater than 20.6 µM.

As to `Cc1cc(C)n(Cc2ccc(C(=O)NCCC3=CCCCC3)o2)n1`, the Potency was greater than 20.6 µM. To `COc1ccc[nH]c1=O` belongs greater than 20.6 µM. As to `O=C(O)C1CC(=O)N(Cc2cccs2)C1` (centres undefined), the Potency is greater than 20.6 µM.

Turning to `C=CCOC(=O)C1=C(C)OC(N)=C(C#N)C1c1ccoc1` (centres undefined), the Potency was greater than 20.6 µM. To `CCOc1ccc(S(=O)(=O)N(C)C)cc1-c1nc2c(C(C)(C)C)nn(C)c2c(=O)[nH]1` belongs greater than 20.6 µM; to `CC(C)=CCC(C)(C)CNC(=O)NC1CCCCC1`, greater than 20.6 µM; to `CCOc1cccc(-c2nnc3sc(COc4ccccc4)nn23)c1`, greater than 20.6 µM.

Consider `O=C1OC(Nc2ccc(Br)cn2)c2ccccc21` (centres undefined), for which the Potency is greater than 20.6 µM. Next, `COc1cccc(C2/C(=C(/O)c3ccc(C)cc3)C(=O)C(=O)N2Cc2ccco2)c1` (centres undefined): greater than 20.6 µM; `c1coc(-c2nnc3sc(C4CCCCC4)nn23)c1`: greater than 20.6 µM. Turning to `CC(=O)NCCCCCCNC(C)=O`, the Potency is greater than 20.6 µM. To `Cc1c(/C(O)=C2\C(=O)C(=O)N(CCN(C)C)C2c2cccnc2)cnn1-c1ccccc1` (centres undefined) belongs greater than 20.6 µM; to `COc1ccc(C(=O)NCCCCCC(=O)O)cc1OC`, greater than 20.6 µM. Turning to `c1ccc(-n2c(Cc3cccnc3)nc3cnccc32)cc1`, the Potency is greater than 20.6 µM.

`C=CCN(C(=O)CCC(=O)O)C1CC(=O)N(c2ccc(OCCC)cc2)C1=O` (centres undefined): the Potency was greater than 20.6 µM. To `N#CCc1nc2c3c4c(sc3ncn2n1)CCCC4` belongs greater than 20.6 µM. Next, `COC(=O)C(NC(C)=O)(Nc1nc2c(s1)CCCC2)C(F)(F)F` (centres undefined): greater than 20.6 µM; `Cc1ccc2[nH]c3c(c2c1)CN(C(=O)CN1CC(C)OC(C)C1)CC3` (centres undefined): greater than 20.6 µM; `CC(NC(=O)OCc1ccccc1)C(=O)OCN1C(=O)c2ccccc2C1=O` (centres undefined): greater than 20.6 µM. To `CN(C)c1nc2n(c(=O)n1)C(C#N)CS2` (centres undefined) belongs greater than 20.6 µM; to `CNc1oc(-c2ccc(Cl)cc2)nc1C#N`, greater than 20.6 µM. Regarding `CCOC(=O)N1CCN(/C=C(\C#N)c2nc3ccccc3s2)CC1`, the Potency was greater than 20.6 µM.

`Cc1nnc2n(Cc3ccccc3)c(=O)c3c4c(sc3n12)COC(C(C)C)C4` (centres undefined): the Potency is greater than 20.6 µM. As for `COC(=O)c1c(C)noc1-c1cc(C)on1`, the Potency was greater than 20.6 µM. Consider `CCOc1ccc(/C(O)=C2/C(=O)C(=O)N(c3nc(C)c(C)s3)C2c2ccco2)cc1` (centres undefined), for which the Potency is greater than 20.6 µM.

As to `COC(=O)NC(Nc1sc2c(c1C(N)=O)CCCC2)(C(=O)OC)C(F)(F)F` (centres undefined), the Potency was greater than 20.6 µM. For `CC(C)(C)c1ccc(O)c(N)c1`, the Potency is greater than 20.6 µM. Next, `COC(=O)C(NC(=O)c1ccco1)(Nc1nc(C)cs1)C(F)(F)F` (centres undefined): greater than 20.6 µM; `COc1ccc(C2=Nn3c(nnc3-c3ccccn3)SC2)cc1`: greater than 20.6 µM; `COCCNc1oc(-c2ccc(C)cc2)nc1C#N`: greater than 20.6 µM. Take `CCOC(=O)Cc1nnc(Nc2cccc(O)c2)c2ccccc12`: the Potency was greater than 20.6 µM.

As for `CCOC(=O)c1cc(C)n(Cc2cccc(OC)c2OC)c1C`, the Potency was greater than 20.6 µM. To `CC(=N\O)/C(CN(C)C)=N/O` belongs greater than 20.6 µM; to `O=C(c1ccc(-n2cnnn2)cc1)N1CCOCC1`, greater than 20.6 µM.
